# Screens as filed in PubChem.
# Hits are enriched below; roughly 5.3% of the tested compounds scored in any of these assays.
# Sfp PPTase inh: Sfp phosphopantetheinyl transferase inhibition. Q9F4F7. Biochemical Sfp PPTase activity, qHTS. Potency, µM, for the others: largest response in the series, negative = inhibition, hits mostly inhibitors. actives 3.5% (n = 310,000). AID 1490;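 note: the enzyme is Sfp with the accession as filed and its product quenches rhodamine fluorescence; potency is the fitted concentration of half-maximal effect; 0% = enzyme reaction without inhibitor and -100% = no enzyme wells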
#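 Fluorescence-quenching assay with 15 nM Sfp, 5 uM rhodamine-CoA and 12.5 uM BHQ-2-labelled ybbR peptide in pH 7.6 Hepes/MgCl2 buffer. Enzyme was pre-incubated with compound for 15 min at room temperature. Rate was taken from the 30-min fluorescence change (525/598 nm).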
# Tau FP inhib: blocks human tau fibril formation measured by polarization; P10636; K18 P301L tau heparin fibrillization, Alexa594 FP, 6 h; Potency, µM (doses to about 57.7 µM), for inactives: at the highest dose activity, negative = inhibition, hits mostly inhibitors; actives 0.39% (n = 280,000); note: potency is the fitted concentration of half-maximal effect; nearly all actives have a fitted effect of over 55% in size
# Target sequence (P10636 561-689 P618L limits assumed): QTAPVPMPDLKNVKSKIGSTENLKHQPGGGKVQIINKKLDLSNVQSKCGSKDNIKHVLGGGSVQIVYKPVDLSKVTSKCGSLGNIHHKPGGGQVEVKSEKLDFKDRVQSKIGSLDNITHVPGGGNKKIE
#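 Human tau K18 […] P301L fragment, 15 uM unlabeled plus 0.24 uM Alexa 594-labeled tau (final), with compound and 20 uM heparin in 100 mM sodium acetate pH 7; 6 hr at 37 C, then Alexa 594 FP read.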
# Tau fluor counter: counter-screen for tau fibril formation inhibitors | tau K18 P301L Alexa594 fluorescence, heparin fibrillization | Potency, µM (doses to about 57.7 µM), for the others: top-dose activity change, negative = decrease | actives 0.93% (n = 280,000) | AID 1463; note: potency is the fitted concentration of half-maximal effect; nearly all actives have a fitted effect of over 55% in size
#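 Human tau K18 P301L (15 uM unlabeled, 0.24 uM Alexa 594-labeled) in 100 mM sodium acetate pH 7 with 20 uM heparin, 6 hr at 37 C. ThT 30 uM added, 1 hr ambient; Alexa 594 FP and total fluorescence read at 555/632 nm.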
# FBPA coupling cs: counter-screen for Giardia aldolase inhibitors: coupling enzyme system; coupling enzyme system counterscreen, AmpLite Red fluorescence; activity change, negative = inhibition, % at 58.2 µM, hits read low; actives 0.67% (n = 290,000); in the data active = activity change below about -30%
#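 Counterscreen of the coupled detection system alone, without aldolase: glyceraldehyde-3-phosphate coupling enzymes plus AmpLite Red readout. Compounds at 57.5 uM final, 10 min RT preincubation, 20 min RT reaction, fluorescence 525/598 nm.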
# Tau fibril ThT: tau fibrillization inhibition (ThT binding); Potency, µM (top dose mostly 57.4 µM), for the others: top-dose activity, negative = inhibition, hits mostly inhibitors; recombinant tau K18 P301L (four-repeat tau fragment), heparin-induced fibrillization, ThT fluorescence; AID 1460; actives 2.1% (n = 270,000); P10636; note: potency is the fitted concentration of half-maximal effect; nearly all actives have a fitted effect of over 55% in size
#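 Aggregation was driven by heparin (20 uM final) acting on recombinant tau […] bearing P301L in 100 mM sodium acetate pH 7; fibrils were detected with Thioflavin T.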
# JMJD2E inh: blocks human JMJD2E demethylase activity | B2RXH2 | JMJD2E catalytic domain, FDH-coupled NADH fluorescence (FDH is formaldehyde dehydrogenase) | Potency, µM (titrated, usually from 57.1 µM), for inactives: at the highest dose activity change, negative = inhibition, most hits filed as inhibitors | actives 1.6% (n = 230,000); active = well fitted inhibition curve with a large enough effect, not every such curve was filed as active; inconclusive = small, poorly fitted or top-dose-only effect, or another doubt; inactive = no such curve, though single readings can be large or run the other way;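 note: potency is the fitted concentration of half-maximal effect; 0% = wells with enzyme and -100% = buffer wells without enzyme; nearly all actives have a fitted effect of over 50% in size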
# Target sequence (B2RXH2 1-337 limits assumed): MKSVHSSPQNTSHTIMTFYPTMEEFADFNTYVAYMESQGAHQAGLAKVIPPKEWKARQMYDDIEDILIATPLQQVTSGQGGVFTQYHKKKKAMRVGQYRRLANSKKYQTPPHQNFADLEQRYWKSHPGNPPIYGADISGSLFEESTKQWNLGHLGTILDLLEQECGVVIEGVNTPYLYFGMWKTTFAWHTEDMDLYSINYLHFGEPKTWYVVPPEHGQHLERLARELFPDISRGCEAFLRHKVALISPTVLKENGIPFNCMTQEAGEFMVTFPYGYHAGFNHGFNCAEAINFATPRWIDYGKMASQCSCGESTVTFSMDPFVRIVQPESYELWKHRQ
# Numbers without * were called inactive; u = inconclusive; x = not tested or not shown; ! = not active in a repeat; [ ] = another dose, or the depositor's remark. Unless noted, calls come from the whole dose curve; as a rule, active = well fitted curve in the direction sought with a large enough effect; inconclusive = small, poorly fitted or top-dose-only effect, or another doubt; inactive = no such curve, though single readings can be large; an effect the other way counts as inactive or inconclusive. Unless noted, % is set by controls: 0 for no effect and ±100 for the full control effect.
SMILES,Sfp PPTase inh,Tau FP inhib,Tau fluor counter,FBPA coupling cs,Tau fibril ThT,JMJD2E inh
COc1ccc(/C=C/C(=O)NC(=S)NNC(=O)c2cnccn2)cc1,18.6%,-6.2%,u,2.6,x,7.94µM*
Cc1ccc(C(=O)Nc2cccc(C(=O)OCc3cc(=O)n4c5c(sc4n3)CCCC5)c2)cc1,x,6.4%,-14.8%,x,u,x
COc1ccc2[nH]c3c(N4CCC(O)(c5cccc(C(F)(F)F)c5)CC4)ncnc3c2c1,6.5%,13.3%,15.8µM*[quencher],0.6,u,u
CC(=O)[C@@H]1[C@H]2[C@H](C(=O)[C@H]3OC[C@@H]2O3)[C@H]2C=Cc3ccccc3N21,44.7µM*,u,u,-16.9,15.8µM*,12.6µM*
COc1ccc(S(=O)(=O)N2CCN(CC(=O)NC3CCCC3)CC2)cc1,2.9%,x,x,3.2,x,x
COC(=O)CN(Cc1ccccc1)S(=O)(=O)c1ccc(OC)c(OC)c1,27.8%,u,-22.7%,2.6,15.8µM*,-13.0%
Cn1cnc2cc(NC(=O)c3ccco3)ccc21,16.5%,-1.8%,-4.1%,0.6,-14.0%,-4.6%
Cc1cc(C(=O)CSc2nncs2)c(C)n1Cc1ccco1,-14.1%,3.3%,-7.7%,-0.8,-13.1%,-16.3%
CC(C)CCOc1ccc(N)cc1,-19.6%,x,x,-6.1,x,x
Oc1ccc(-c2nc3ncccn3c2Nc2ccc3c(c2)OCCO3)cc1,3.0%,11.7%,25.1µM*[quencher],6.8,u,-7.6%
COC(=O)c1ccc(NS(=O)(=O)c2ccc3[nH]c4c(c3c2)CCCC4)cc1,x,-14.0%,10µM*[quencher],x,1.4%,x
COc1ccc(CNc2ccnc(-c3ccc(N(C)C)cc3)n2)c(OC)c1,u,x,x,-9.9,x,x
Cc1noc(NS(=O)(=O)c2ccc(N/C=C\C(=O)c3ccc(Br)cc3)cc2)c1C,70.8µM*,-2.2%,-24.7%,14.4,12.6µM*,-9.5%
CC(=O)N1CCCc2ccc(NC(=O)c3ccc(OC(C)C)cc3)cc21,x,3.1%,-0.1%,x,-3.1%,x
COc1cc(/C=N/NC(=O)C(Cc2c[nH]c3ccccc23)NC(=O)OCC(C)C)cc([N+](=O)[O-])c1O (centres undefined),2.4%,11.7%,-27.4%,-0.7,14.1µM*,1.1%
C/C=C/C=C\C(=O)Nc1cccc(C2=NOC3(C2)C[C@H](C(N)=O)N(C(=O)CC#N)C3)c1 (some centres undefined),12.6µM*,-9.4%,3.2%,-1.8,-10.5%,u
COc1ccccc1NC(=O)/C=C/c1ccc2c(c1)OCO2,1.0%,-7.9%,-19.8%,-6.0,u,-4.3%
CC1=NN(c2ccccc2)C(=O)/C1=C/c1cccc(C)c1,-6.1%,x,x,2.9,x,x
COc1ccc(CNc2ncnc3c2[nH]c2cc(OC)c(OC)cc23)cc1,-23.4%,u,10µM*[quencher],0.7,u,u
CC(=O)Nc1sc(N/N=C\c2cccc(Cl)c2)nc1-c1cccs1,-3.6%,-5.9%,u,2.0,10µM*,0.2%
Clc1ccc(Sc2oc(/C=N/n3cnnc3)cc2Br)cc1,-3.0%,9.0%,-12.7%,0.0,-15.9%,-23.9%
O=C(CCCC(=O)Nc1ccc(Br)cc1)N/N=C/c1ccccc1,12.5%,x,x,-14.2,x,x
O=C1Nc2cc3c(cc2C1=O)sc1ccccc13,-1.8%,5.9%,u,-4.1,1.12µM*,-23.5%
Nc1ncnc2c1ncn2[C@H]1O[C@@H](CSCC[C@@H](N)C(=O)O)[C@H](O)[C@@H]1O,-29.3%,-2.8%,-9.1%,x,u,x
Nc1c(S(=O)(=O)c2cccs2)c2nc3ccccc3nc2n1/N=C/c1cccc(O)c1,5.3%,7.94µM*,3.16µM*[quencher],-0.5,-0.3%,u
SMILES,Sfp PPTase inh,Tau FP inhib,Tau fluor counter,FBPA coupling cs,Tau fibril ThT,JMJD2E inh
CC(=O)Nc1ccc(NC(=O)c2nc(S(=O)(=O)Cc3ccccc3)ncc2Cl)cc1,-25.9%,x,x,x,x,x
CCn1c(NCc2cccc(Cl)c2)nc2ccccc21,x,-3.0%,-15.1%,x,-3.4%,x
COCCNC(=O)C1(C(F)(F)F)C/C(=C/CCO)CCCO1 (centres undefined),14.8%,x,x,2.4,x,x
CC1=C(C(=O)N2CCN(c3cccc(C)c3C)CC2)C2(CCCCC2)OC1=O,x,1.3%,-6.2%,x,-7.7%,x
CCN(CC)S(=O)(=O)c1ccc(N2CCCCC2)c(NC(=O)/C=C/c2ccc(OC)c(OC)c2)c1,17.2%,-8.5%,-21.0%,2.3,-7.0%,1.1%
Cc1c(-c2nsc(NC(=O)c3cccs3)n2)nnn1-c1ccc(F)cc1,x,u,-7.9%,x,-16.8%,x
COC(=O)CCC(=O)OC1(C)C(=O)C=C2C=C(C3CC3)N(Cc3ccc4c(c3)OCO4)C=C2C1=O (centres undefined),-11.8%,-4.0%[11.6 µM],-11.6%[11.6 µM],-39.1*,u,15.8µM*!
CCCN1CCN(CCCNC(=S)Nc2ccc(OC)cc2)CC1,13.9%,-7.9%,4.5%,-1.0,0.8%,3.9%
COc1ccc(F)cc1S(=O)(=O)NCCc1csc2nc(-c3cccc(C)c3)nn12,x,u,-27.9%,x,-4.2%,x
CCCc1[nH]nc2c1C(c1cccnc1)C(C#N)=C(N)O2 (centres undefined),4.5%,u,u,3.2,17.8µM*,-19.2%
Cc1nc2scc(-c3ccco3)c2c(=O)n1/N=C/N(C)C,12.6µM*,u,-4.1%,1.7,u,-4.0%
COC(=O)NC(Nc1sc2c(c1C(N)=O)CCCC2)(C(=O)OC)C(F)(F)F (centres undefined),22.4µM*,u,-10.3%,-15.8,u,u
Cc1ccc(NC(=O)C(Cc2c[nH]c3ccccc23)NC(=O)OCC(C)C)cc1 (centres undefined),x,2.2%,20µM*[quencher],x,-13.5%,x
O=C(CCNc1ccc(F)cc1)c1cccc([N+](=O)[O-])c1,1.3%,9.2%,15.8µM*[quencher],-1.0,u,2.7%
Cc1[nH]c2ccccc2c1C1=NNC(=Nc2ccc(F)cc2)SC1,22.4µM*,u,11.2µM*[quencher],1.0,14.1µM*,-6.2%
Cc1ccc(NC(=O)C(Cc2c[nH]c3ccccc23)NC(=O)OC(C)(C)C)c(C)c1 (centres undefined),x,2.0%,u,x,-16.6%,x
COc1ccccc1CNc1cc(-c2ccoc2)ncn1,28.2µM*,x,x,-3.5,x,x
CCOc1ccccc1C(=O)Nc1c(NC)c2ccccc2oc1=O,x,0.7%,-4.5%,x,u,x
CSc1ncc(CN2CCCC(C(=O)Nc3ccc(-c4ccco4)cc3)C2)cn1 (centres undefined),14.1µM*,x,x,-1.0,x,x
COc1ccc(C2/C=C\[C@H](O[Si](C)(C)C(C)(C)C)[C@H](C(C)C)CC(=O)N2Cc2ccccc2)cc1 (some centres undefined),3.8%,3.5%,-5.2%,-2.2,-10.4%,x
O=C(COC(=O)c1cn(-c2ccccc2)nc1-c1ccc(F)cc1)Nc1ncc(Cl)cc1Cl,-2.0%,0.4%,u,1.2,-6.3%,-12.5%
COC(=O)/C(C(C)=O)=C(\C=C\N(C)C)N(C)C,6.8%,10.9%,-5.7%,3.0,-5.1%,1.7%
